# About 79,000 compounds went through this panel and 15% of them were active in at least one assay; those are over-represented in the sample as a whole. Values without a mark were called inactive. Calls of active or inactive are those of the source. Cut-off read from the data, not from the text of the source: active = growth inhibition above about 70%; inactive = the rest.
# Test: NCI Yeast Anticancer Drug Screen. Data for the mlh1 strain (AID 171);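 note: 0% = growth of vehicle-treated control cultures of the same strain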
# Conditions: S. cerevisiae mlh1 strain growth inhibition, stronger effect = higher value
# Protocol: Growth inhibition of yeast strains with defined genetic alterations is measured as a screen for potential anti-cancer activity. Selected strains with alterations in DNA damage repair or cell cycle control were exposed to compounds and growth inhibition was measured relative to vehicle treated controls. The strain used in this assay is mlh1
Structure (SMILES),growth inhibition (at 1.2 µM) [%],growth inhibition (at 3.7 µM) [%],growth inhibition (at 11.0 µM) [%],growth inhibition (at 33.0 µM),growth inhibition (at 100.0 µM)
CCCCCCC=C(C(=O)OCC)C(=O)OCC,-2,-2,-7,1%,19%
O=C(NC(N1CCN(c2cc3c(cc2F)c(=O)c(C(=O)O)cn3C2CC2)CC1)(C(F)(F)F)C(F)(F)F)c1ccccc1,-4,-2,0,11%,39%
Fc1cc(F)c(F)c(S)c1F,-34,-27,0,72% (active),98% (active)
CCN(CC)C(=S)SC(=S)N(CC)CC,-38,-48,-6,88% (active),98% (active)
CCOc1ccc(N)c(S)c1,0,3,10,82% (active),98% (active)
COC(=O)C(=O)CC(=O)c1cccc(OC)c1,-11,-5,-3,39%,64%
COc1cc2c(cc1O)[C@H](C)C(c1ccccc1OC)O2 (stereo not given in full),17,24,-2,47%,97% (active)
CN(C)CCNC(=Cc1ccc2ccccc2[n+]1C)NCCN(C)C,0,-2,1,0%,0%

# Reference: PubChem BioAssay (NCI)
